Assay [1] can be described thus: qHTS profiling of the MIPE4 collection as inhibitors of Plasmodium falciparum (3D7) proliferation (AID 743344; call rule not given here;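 further: scaled between DMSO vehicle wells and 0.29 µM artemisinin as full inhibition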). The following applies: P. falciparum 3D7 in erythrocytes, SYBR Green DNA fluorescence, 72 h; at 28.5 µM unless noted. The procedure, abridged:
(§1)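 Erythrocytes infected with P. falciparum (0.3% parasitemia, 2.5% hematocrit) incubated with compounds 72 h at 37 C, 5% CO2. Lysis with saponin/Triton buffer containing SYBR Green I, overnight at room temperature in the dark; DNA fluorescence (485/535 nm) normalised to 0.29 uM artemisinin and DMSO.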
(qHTS replaces the single test concentration by a dilution series.)

The nature of assay [2]: qHTS profiling of the MIPE4 collection as inhibitors of Plasmodium falciparum (DD2) proliferation (AID 743345; call rule not given here). To be noted: P. falciparum Dd2 in erythrocytes, SYBR Green DNA, 72 h; at 28.5 µM unless noted. The essentials: as §1
Assay [3] is described as follows: qHTS profiling of the MIPE4 collection as inhibitors of Plasmodium falciparum (DD2) proliferation (Rep 2) (AID 743346; call rule not given here). To be noted: P. falciparum Dd2 in erythrocytes, SYBR Green DNA, 72 h; at 28.5 µM unless noted. The procedure, abridged: as §1
Assay [4] can be described thus: qHTS profiling of the MIPE4 collection as inhibitors of Plasmodium falciparum (HB3) proliferation (AID 743347; call rule not given here;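 further: plate controls were DMSO vehicle wells for no effect and artemisinin wells for full effect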). The following applies: P. falciparum HB3 in erythrocytes, SYBR Green DNA, 72 h; at 28.5 µM unless noted. The procedure, abridged: as §1
Assay [5] is described as follows: High-throughput drug toxicity screening in the BPDCN cell line Gen2.2 (AID 1224824; call rule not given here;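 further: cells exposed to compounds for 48 h before reading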). The following applies: Gen2.2 BPDCN cells; at 45.8 µM (top of the series) unless noted. The essentials: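 Gen2.2 cells (500/well) in phenol red-free RPMI with 10% FBS were exposed to compounds for 48 h at 37 °C, 5% CO2. Viability was read by CellTiter-Glo luminescence and normalized to DMSO (100%) and 9.2 uM bortezomib (0%).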

A short description of assay [6]: High-throughput drug toxicity screening in the BPDCN cell line Cal-1 (AID 1224825; call rule not given here). The following applies: Cal-1 BPDCN cell viability, qHTS; at 45.8 µM (top of the series) unless noted. The essentials: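 Exponentially growing Cal-1 cells, 500 per well in phenol red-free RPMI with 10% FBS, were exposed to compounds for 48 h at 37 °C, 5% CO2. Viability was read by CellTiter-Glo luminescence and normalised to DMSO (100%) and 9.2 uM bortezomib (0%).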

Assay [7] is described as follows: qHTS assay for measurement of the activity of small molecule inhibitors on Zika virus induced Caspase-3 activity in human astrocytoma cells (AID 1224859). Further: potency means the concentration at half of the fitted maximal effect. The essentials:
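Caspase activation in ZIKV-infected SNB-19 cells (2 FFU/cell, 6 h) measured by Caspase-Glo 3/7 luminescence after 30 min RT; compound pre-incubated 1 h; normalised to uninfected and infected controls.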

Assay [8] can be described thus: qHTS Screen of the MIPE 4.0 Collection Against Ewings Sarcoma (RDES) (AID 1259252). Further: nearly all actives have a fitted effect of over 35% in size. Further: potency means the concentration at half of the fitted maximal effect. The procedure, abridged: (§2)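 Here, cells in 5% FBS RPMI were exposed for two days (48 h) to compound dilutions added four hours after plating. ATP-based CellTiter-Glo luminescence measured viability, normalized to vehicle and no-cell blanks.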
Assay [9] is described as follows: qHTS Screen of the MIPE 4.0 Collection Against Ewings Sarcoma (EW8) (AID 1259255). Further: nearly all actives have a fitted effect of over 35% in size. Further: potency means the concentration at half of the fitted maximal effect.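 On viability: 100% = DMSO-treated cells and 0% = medium-only wells without cells.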 The essentials: as §2
Assay [10] is described as follows: qHTS Screen of the MIPE 4.0 Collection Against Ewings Sarcoma (TC32) (AID 1259256). Further: nearly all actives have a fitted effect of over 45% in size. Further: potency means the concentration at half of the fitted maximal effect. The essentials:
as §2

Assay [11] is described as follows: qHTS Screen of the MIPE 4.0 Collection Against Ewings Sarcoma (TC71) (AID 1259253). Further: nearly all actives have a fitted effect of over 40% in size. Further: potency means the concentration at half of the fitted maximal effect. The essentials:
as §2

Assay [12] is described as follows: qHTS assay to identify small molecule inhibitors of chordoma cells - UCH-1 (AID 1259355). Further: on the % scale 0 is the no-effect control and ±100 the full control effect; nearly all actives have a fitted effect of over 55% in size. The essentials: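 Luminescent ATP read-out (CellTiter-Glo, 30min at room temperature) measured viability of UCH-1 cells exposed for 48hr to test drugs at 15 concentrations, co-dosed with a five-agent combination of auranofin, camptothecin, doxorubicin, rubitecan and topotecan.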

A short description of assay [13]: qHTS assay to identify small molecule inhibitors of chordoma cells - UCH-2 (AID 1259356). Further: on the % scale 0 is the no-effect control and ±100 the full control effect.

Records with an inconclusive call do not appear. Active and inactive are the calls of the source. Unless noted, the call rests on the fitted dose curve; in most records, active means well fitted curve in the direction sought with a large enough effect; inconclusive means small, poorly fitted or top-dose-only effect, or another doubt; inactive means no such curve, though single readings can be large; an effect the other way counts as inactive or inconclusive.

For the compound `Cc1ccccc1C(C(=O)NC1CCCCC1)N(C(=O)Cn1ccnc1C)c1cccc(F)c1` (stereo unspecified), in [1], the parasite growth, % of DMSO control was 103%. Also, the parasite growth remaining, % of DMSO control (lower = more inhibition) in [2] turned out to be 36.3%. Moreover, the parasite growth, % of control (lower = inhibition) in assay [3] was 25.9%. This compound also came in with a growth, % of control in [4] of 271%. Moreover, in [5], the cell viability, % of control (lower = more cytotoxic) worked out at 125%. In assay [6], the viability (% of control) came out at 107%. Further, the Potency entry in assay [7], in assay [8] and in [9] was “inactive” throughout. Moreover, in assay [10], the Potency is 8.33 µM (active).

`Cc1c(NC(=O)c2ccc(C(C)(C)C)cc2)cccc1-c1cn(C)c(=O)c(Nc2ccc(C(=O)N3CCOCC3)cc2)n1` came in with a parasite growth, % of DMSO control in assay [1] of 5.68%. The parasite growth remaining, % of DMSO control (lower = more inhibition) in assay [2] turned out to be 6.89%. The same compound returned a growth, % of control in [4] of 5.53%. In addition, the cell viability, % of control (lower = more cytotoxic) in assay [5] amounted to 29.7%. Moreover, the viability (% of control) in [6] was 42.2%. Further, the values for the Potency in assay [7], in assay [9] and in assay [10] were 11.8 µM (active), 20.9 µM (active) and 20.9 µM (active), respectively.

In the case of `CC1(C)CCC2=C(O1)c1ccccc1C(=O)C2=O`, the parasite growth, % of DMSO control in assay [1] is 22.8%. Also, the parasite growth remaining, % of DMSO control (lower = more inhibition) in assay [2] worked out at 71%. Besides, the parasite growth, % of control (lower = inhibition) in assay [3] stood at 21.7%. Moreover, the cell viability, % of control (lower = more cytotoxic) in [5] is 4.24%. The viability (% of control) in [6] turned out to be 4.06%. The Potency result in [7] is “inactive”. Besides, the Potency in [8] was 26.4 µM (active); in assay [11], 26.4 µM (active); in assay [9], 23.5 µM (active).

`CC(C)C(=O)Oc1ccc(CO)cc1[C@H](CCN(C(C)C)C(C)C)c1ccccc1`: in assay [1], the parasite growth, % of DMSO control is 37.9%. Also, the parasite growth remaining, % of DMSO control (lower = more inhibition) in assay [2] came to 40.7%. The parasite growth, % of control (lower = inhibition) in assay [3] is 20.1%. Also, the growth, % of control in [4] was 45.5%. Besides, the cell viability, % of control (lower = more cytotoxic) in assay [5] came out at 126%. The viability (% of control) in assay [6] was 102%. Also, the Potency result in assay [7], in assay [8], in [11] and in assay [9] was “inactive” each time.

For the compound `Cc1cnc(C(=O)O)c[n+]1[O-]`, the parasite growth, % of DMSO control in assay [1] was 97%. Besides, the parasite growth remaining, % of DMSO control (lower = more inhibition) in assay [2] was found to be 104%. Besides, the parasite growth, % of control (lower = inhibition) in [3] turned out to be 108%. Moreover, the growth, % of control in assay [4] came out at 66.8%. Moreover, the cell viability, % of control (lower = more cytotoxic) in [5] is 174%. Besides, the viability (% of control) in assay [6] turned out to be 105%. In addition, the Potency entry in assay [7], in assay [9] and in assay [12] was “inactive” each time. Further, the call in [13] was inactive.

As for `CCn1cc(C(=O)O)c(=O)c2ccc(C)nc21`, the cell viability, % of control (lower = more cytotoxic) in assay [5] worked out at 120%. The viability (% of control) in assay [6] stood at 113%. The Potency result in assay [7], in assay [8], in assay [11], in [9], in assay [10] and in [12] was “inactive” each time. For the same compound, the result in [13] was inactive.

With `C[N+]1(C)[C@@H]2CC(OC(=O)[C@H](CO)c3ccccc3)C[C@H]1[C@H]1O[C@@H]12` (stereo partly specified), the parasite growth, % of DMSO control in assay [1] worked out at 93.9%. In addition, in assay [3], the parasite growth, % of control (lower = inhibition) worked out at 84.8%. The cell viability, % of control (lower = more cytotoxic) in [5] turned out to be 112%. In assay [6], the viability (% of control) was 130%. For the same compound, the Potency result in [7], in assay [8], in assay [11], in [9], in [10] and in [12] was “inactive” each time. Moreover, the result in assay [13] was inactive.

For the compound `CC=CC[C@@H](C)C(=O)[C@H]1C(=O)N[C@@H](C(C)C)C(=O)N(C)CC(=O)N(C)[C@@H](CC(C)C)C(=O)N[C@@H](C(C)C)C(=O)N(C)[C@@H](CC(C)C)C(=O)N[C@@H](C)C(=O)N[C@H](C)C(=O)N(C)[C@@H](CC(C)C)C(=O)N(C)[C@@H](CC(C)C)C(=O)N(C)[C@@H](C(C)C)C(=O)N1C`, the parasite growth, % of DMSO control in assay [1] was found to be 90.9%. Besides, in assay [2], the parasite growth remaining, % of DMSO control (lower = more inhibition) is 93.4%. The compound further had a growth, % of control in assay [4] of 103%. Moreover, the cell viability, % of control (lower = more cytotoxic) in [5] was determined as 62.3%. The viability (% of control) in assay [6] was determined as 37%. Besides, the Potency entry in assay [7] and in [9] was “inactive” throughout. The Potency in [8] is 18.7 µM (active); in [11], 16.6 µM (active); in [10] it was 18.7 µM (active).

On to `CC(=O)OC1C(C)OC(Oc2c(-c3ccc(O)cc3)oc3cc(O)cc(O)c3c2=O)C(O)C1OC(C)=O` (stereo unspecified), for which, in [1], the parasite growth, % of DMSO control was determined as 11.3%. In addition, the parasite growth remaining, % of DMSO control (lower = more inhibition) in assay [2] was found to be 72.5%. The parasite growth, % of control (lower = inhibition) in [3] was 32.5%. The same compound showed a growth, % of control in [4] of 4.99%. In addition, the cell viability, % of control (lower = more cytotoxic) in assay [5] was 5.65%. Moreover, the viability (% of control) in assay [6] stood at 7.44%. Further, the Potency entry in [7], in [9] and in assay [10] was “inactive” throughout.

These data come from PubChem BioAssay (NCATS).
